From PubChem BioAssay come the findings set out here.

Calls of active or inactive are those of the source.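 How the source made its calls, unless noted: active means inhibition above 20% together with a positive visual image hit; inconclusive means visual image hit but inhibition not above 20%; inactive means no visual image hit.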

By inhibition is commonly meant the change of the read-out against control, counted positive when it falls.

The nature of one experiment: inhibitors of TNFa-induced NFkB p65 translocation, primary screen, imaging, HUVEC, MLSMR starter and 10KST1 sets (AID 438).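 Further: compound added about 3h40 before a 20 min TNFalpha stimulation.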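 On inhibition: signal is the nuclear over cytoplasmic p65 intensity ratio per well.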 Conditions: HUVEC TNFa-induced p65 nuclear translocation; cell count: measured here: nuclei count (cytotoxicity indicator), at 2.08 µM; inhibition: at 2 µM, stronger effect = higher value, 0% TNFa-plus-vehicle, 100% no-TNFa wells.
For `COc1cc(C(=O)Nc2ccc3c(c2)C(=O)N(CCC(=O)O)C3=O)cc(OC)c1OC`, the inhibition is 2% (inactive) and the cell count worked out at 469.
`Cc1cc(NC(=O)c2ccc3nc(-c4ccccc4)c(-c4ccccc4)nc3c2)no1`: the cell count is 536 and the inhibition was -0.9% (inactive).
For the compound `Cc1ccc2c(c1C)NC(C)CC2C` (stereo not given), the inhibition was 9.8% (inactive) and the cell count is 553.
As to `Cn1c(CCCNC(=O)c2ccccc2)nc2ccccc21`, the cell count is 761 and the inhibition was -25.8% (inactive).
Consider `CCOc1ccc(N2CC(C(=O)Nc3ccc(F)cc3F)CC2=O)cc1` (stereo not given), for which the inhibition is 10.1% (inactive) and the cell count is 847.
On to `CC(=O)Nc1nc(C)c(-c2csc(Nc3ccc(O)cc3)n2)s1`, for which the cell count amounted to 547 and the inhibition is 1.5% (inactive).
For the compound `O=C(NCc1ccco1)C1CCN(C(=O)c2cc3sccc3n2Cc2ccc(F)cc2)CC1`, the cell count stood at 571 and the inhibition was -16.7% (inactive).
Consider `O=C(COC(=O)C1(c2ccccc2F)CCCC1)NC1CCS(=O)(=O)C1` (stereo not given), for which the inhibition is -6.9% (inactive) and the cell count was 804.
As for `N#CC1=C(N)Oc2n[nH]c(-c3cccs3)c2C1c1cccs1` (stereo not given), the inhibition was -15.3% (inactive) and the cell count stood at 562.
As for `NC(=O)C1(N2CCCCC2)CCN(Cc2ccccc2Cl)CC1`, the cell count is 438 and the inhibition is 0.3% (inactive).
As to `CCCCc1ccc(NC(=O)c2c(C)noc2C)cc1`, the inhibition is -2.5% (inactive) and the cell count was determined as 451.
In the case of `CC(=O)Oc1cccc(/C=c2\sc3nc(-c4ccco4)nn3c2=O)c1`, the cell count was found to be 324 and the inhibition is -0.6% (inactive).
For the compound `CCN(CC)S(=O)(=O)c1ccc2oc(C(=O)O)c(C)c2c1`, the cell count worked out at 335 and the inhibition is 12.8% (inactive).
In the case of `Cc1noc(C)c1COc1cccc(C(=O)Oc2ccc3c(c2)OCO3)c1`, the cell count was 329 and the inhibition is -9.6% (inactive).
`CCOC(=O)COc1ccc(S(=O)(=O)Nc2ccc3c(c2)OCO3)cc1`: the inhibition was 9.5% (inactive) and the cell count came out at 408.
In the same order, the values of `COc1ccc(N(CC(=O)N2CCN(Cc3ccc4c(c3)OCO4)CC2)S(C)(=O)=O)cc1OC` are 5% (inactive) and 359.
Turning to `CNC(=O)CN(C#N)c1nc(N(C)C)nc(N(C)C)n1`, the inhibition was -2.3% (inactive) and the cell count turned out to be 349.
As to `COc1cccc(-n2c(C)nc3c(cnn3-c3ccc(C)cc3)c2=O)c1`, the inhibition was -5% (inactive) and the cell count was 684.
As to `Cc1ccccc1-c1nc(CN2CCC(C(=O)NCCCN3CCOCC3)CC2)c(C)o1`, the inhibition was -5.3% (inactive) and the cell count was 598.
In the case of `Cc1nc2cc(NC(=O)N3CC4(C)CC3CC(C)(C)C4)ccc2n1C` (stereo not given), the cell count was 657 and the inhibition is 2.1% (inactive).
Take `CS(=O)(=O)N(CC(=O)N1CCN(c2cccc(Cl)c2)CC1)C1CCCCC1`: the inhibition was -6% (inactive) and the cell count came to 645.
Regarding `CC(C)(C)n1ncc2c(=O)n(CC(=O)NCCc3ccccc3)cnc21`, the cell count came out at 457 and the inhibition was 3.9% (inactive).
On to `CCCCc1cc(=O)oc2cc(C)cc(OC(C)C(=O)O)c12` (stereo not given), for which the cell count is 452 and the inhibition was -2.1% (inactive).
For `CC(C)(C)c1ccccc1NC(=O)c1cccnc1`, the cell count is 224 and the inhibition is -5.6% (inactive).
As to `Cc1cc(-c2ccccc2)c2nncn2n1`, the cell count turned out to be 304 and the inhibition was 0.9% (inactive).
Turning to `Cc1ccc(-c2nnn(CC(=O)N(CC(=O)NCC3CCCO3)c3ccccc3)n2)o1` (stereo not given), the cell count is 618 and the inhibition was -3.6% (inactive).
The corresponding values for `C=CCSc1nnc(-c2ccccc2NC(C)=O)c(=O)[nH]1` are 765 and -33.6% (inactive).
The corresponding values for `Cn1c(=O)c2c(nc(SCC(=O)NCc3ccc4c(c3)OCO4)n2Cc2ccccc2)n(C)c1=O` are 641 and -14.8% (inactive).
Consider `COc1cc(C(=O)N2CCC(c3nc(-c4cccnc4)no3)CC2)cc(OC)c1OC`, for which the cell count is 651 and the inhibition was -29.6% (inactive).
The corresponding values for `CC1CCc2nc(NC(=O)CN3CCN(Cc4ccc5c(c4)OCO5)CC3)sc2C1` (stereo not given) are 641 and -9.3% (inactive).
In the case of `O=C(CCCn1c(=O)c2sccc2n(Cc2ccc(F)cc2)c1=O)NCc1ccco1`, the inhibition is -9.3% (inactive) and the cell count is 417.
The corresponding values for `Cc1ccc2cc(CN(CC(C)C)C(=O)C3CCCO3)c(=O)[nH]c2c1` (stereo not given) are 6.3% (inactive) and 510.
As for `CCOc1ccc(C(=O)N(CN2CCCC2=O)c2ccc(C)cc2)cc1`, the inhibition was -1.4% (inactive) and the cell count was found to be 385.
`CCCCCc1c(O)c2ccccc2[nH]c1=O`: the cell count was found to be 596 and the inhibition was -9.8% (inactive).
For `CC1CCN(S(=O)(=O)c2ccc(NC(=O)CSc3nnnn3C)cc2)CC1`, the inhibition was -5.4% (inactive) and the cell count is 289.
In the same order, the values of `O=C(c1nc2n(n1)C(c1ccc(Cl)cc1)C=C(c1ccccc1)N2)N1CCOCC1` (stereo not given) are -3.9% (inactive) and 811.
In the same order, the values of `Cc1nc2cccc(C(=O)NC3CCCCC3)c2o1` are 6.8% (inactive) and 369.
For `COc1ccccc1-c1nnc2sc(-c3ccc(N(C)C)cc3)nn12`, the cell count is 695 and the inhibition was -11.2% (inactive).
Turning to `O=C(Nc1cccc(C(F)(F)F)c1)c1cccnc1N1CCCC1`, the cell count came out at 360 and the inhibition was 4.5% (inactive).
`CCNC(=O)C1CC(=O)N(Cc2ccc3c(c2)OCO3)C(=Nc2ccc(OCC)cc2)S1` (stereo not given): the inhibition was -3.7% (inactive) and the cell count is 577.

The next experiment in a line: reduction of polyQ htt aggregates in cells – imaging, exon1htt(103Q)mCFP cells, high-content imaging, primary screen (AID 483;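 active means visual image review flags a hit and inhibition of aggregation exceeds 20%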;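 further: compound exposure lasted 3 days before fixation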;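 on nuclei count: percent of the per-plate median nuclei count of sample wells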). The settings on record: exon1htt(103Q)mCFP cell line, aggregate imaging, at 2 µM; inhibition of aggregation: stronger effect = higher value; nuclei count: measured here: cell count, toxicity.
For `COc1cc(C(=O)Nc2ccc3c(c2)C(=O)N(CCC(=O)O)C3=O)cc(OC)c1OC`, the nuclei count was found to be 89.5% and the inhibition of aggregation was 4.8% (inactive).
In the same order, the values of `Cc1cc(NC(=O)c2ccc3nc(-c4ccccc4)c(-c4ccccc4)nc3c2)no1` are 102% and -14.8% (inactive).
`Cc1ccc2c(c1C)NC(C)CC2C` (stereo not given): the nuclei count is 101% and the inhibition of aggregation was 5.9% (inactive).
For `Cn1c(CCCNC(=O)c2ccccc2)nc2ccccc21`, the inhibition of aggregation was -0.3% (inactive) and the nuclei count turned out to be 104%.
As to `CCOc1ccc(N2CC(C(=O)Nc3ccc(F)cc3F)CC2=O)cc1` (stereo not given), the inhibition of aggregation is 7.4% (inactive) and the nuclei count worked out at 92.8%.
With `CC(=O)Nc1nc(C)c(-c2csc(Nc3ccc(O)cc3)n2)s1`, the nuclei count came out at 99.7% and the inhibition of aggregation was 33.1% (inactive).
For the compound `O=C(NCc1ccco1)C1CCN(C(=O)c2cc3sccc3n2Cc2ccc(F)cc2)CC1`, the inhibition of aggregation was -0.6% (inactive) and the nuclei count is 122%.
Take `O=C(COC(=O)C1(c2ccccc2F)CCCC1)NC1CCS(=O)(=O)C1` (stereo not given): the nuclei count is 124% and the inhibition of aggregation is -2.4% (inactive).
`N#CC1=C(N)Oc2n[nH]c(-c3cccs3)c2C1c1cccs1` (stereo not given): the inhibition of aggregation was 4.7% (inactive) and the nuclei count was 99.1%.
In the case of `NC(=O)C1(N2CCCCC2)CCN(Cc2ccccc2Cl)CC1`, the inhibition of aggregation is -1% (inactive) and the nuclei count was 98%.
As to `CCCCc1ccc(NC(=O)c2c(C)noc2C)cc1`, the inhibition of aggregation is 0.1% (inactive) and the nuclei count was 109%.
For `CC(=O)Oc1cccc(/C=c2\sc3nc(-c4ccco4)nn3c2=O)c1`, the inhibition of aggregation was -30% (inactive) and the nuclei count turned out to be 103%.
The corresponding values for `CCN(CC)S(=O)(=O)c1ccc2oc(C(=O)O)c(C)c2c1` are 39.6% (inactive) and 85.6%.
With `Cc1noc(C)c1COc1cccc(C(=O)Oc2ccc3c(c2)OCO3)c1`, the nuclei count is 80.2% and the inhibition of aggregation is 4.3% (inactive).
As to `CCOC(=O)COc1ccc(S(=O)(=O)Nc2ccc3c(c2)OCO3)cc1`, the inhibition of aggregation was 3.4% (inactive) and the nuclei count is 98.2%.
Regarding `COc1ccc(N(CC(=O)N2CCN(Cc3ccc4c(c3)OCO4)CC2)S(C)(=O)=O)cc1OC`, the inhibition of aggregation is 2.1% (inactive) and the nuclei count was found to be 120%.
For the compound `CNC(=O)CN(C#N)c1nc(N(C)C)nc(N(C)C)n1`, the inhibition of aggregation is 5.1% (inactive) and the nuclei count worked out at 92.5%.
For the compound `COc1cccc(-n2c(C)nc3c(cnn3-c3ccc(C)cc3)c2=O)c1`, the nuclei count turned out to be 111% and the inhibition of aggregation is 2.3% (inactive).
`Cc1ccccc1-c1nc(CN2CCC(C(=O)NCCCN3CCOCC3)CC2)c(C)o1`: the nuclei count came to 89.8% and the inhibition of aggregation was -16.7% (inactive).
With `Cc1nc2cc(NC(=O)N3CC4(C)CC3CC(C)(C)C4)ccc2n1C` (stereo not given), the nuclei count turned out to be 104% and the inhibition of aggregation is 6.5% (inactive).
Turning to `CS(=O)(=O)N(CC(=O)N1CCN(c2cccc(Cl)c2)CC1)C1CCCCC1`, the inhibition of aggregation was 11% (inactive) and the nuclei count was determined as 87.4%.
Consider `CC(C)(C)n1ncc2c(=O)n(CC(=O)NCCc3ccccc3)cnc21`, for which the inhibition of aggregation is 7.3% (inactive) and the nuclei count was 95.2%.
The corresponding values for `CCCCc1cc(=O)oc2cc(C)cc(OC(C)C(=O)O)c12` (stereo not given) are -5.4% (inactive) and 110%.
On to `CC(C)(C)c1ccccc1NC(=O)c1cccnc1`, for which the inhibition of aggregation was 28.5% (inactive) and the nuclei count was 91.8%.
Regarding `Cc1cc(-c2ccccc2)c2nncn2n1`, the nuclei count amounted to 108% and the inhibition of aggregation was -3% (inactive).
As for `Cc1ccc(-c2nnn(CC(=O)N(CC(=O)NCC3CCCO3)c3ccccc3)n2)o1` (stereo not given), the inhibition of aggregation was -12.2% (inactive) and the nuclei count worked out at 85.7%.
As for `C=CCSc1nnc(-c2ccccc2NC(C)=O)c(=O)[nH]1`, the inhibition of aggregation is 8% (inactive) and the nuclei count worked out at 102%.
Take `Cn1c(=O)c2c(nc(SCC(=O)NCc3ccc4c(c3)OCO4)n2Cc2ccccc2)n(C)c1=O`: the nuclei count stood at 104% and the inhibition of aggregation is 10.5% (inactive).
The corresponding values for `COc1cc(C(=O)N2CCC(c3nc(-c4cccnc4)no3)CC2)cc(OC)c1OC` are 110% and 2.1% (inactive).
The corresponding values for `CC1CCc2nc(NC(=O)CN3CCN(Cc4ccc5c(c4)OCO5)CC3)sc2C1` (stereo not given) are 100% and 2% (inactive).
As to `O=C(CCCn1c(=O)c2sccc2n(Cc2ccc(F)cc2)c1=O)NCc1ccco1`, the nuclei count was 92.5% and the inhibition of aggregation was 3% (inactive).
For `Cc1ccc2cc(CN(CC(C)C)C(=O)C3CCCO3)c(=O)[nH]c2c1` (stereo not given), the inhibition of aggregation is 12% (inactive) and the nuclei count worked out at 90%.
As for `CCOc1ccc(C(=O)N(CN2CCCC2=O)c2ccc(C)cc2)cc1`, the nuclei count stood at 118% and the inhibition of aggregation is -14.5% (inactive).
In the same order, the values of `CCCCCc1c(O)c2ccccc2[nH]c1=O` are 109% and -15.9% (inactive).
As for `CC1CCN(S(=O)(=O)c2ccc(NC(=O)CSc3nnnn3C)cc2)CC1`, the nuclei count amounted to 107% and the inhibition of aggregation was -4.7% (inactive).
The corresponding values for `O=C(c1nc2n(n1)C(c1ccc(Cl)cc1)C=C(c1ccccc1)N2)N1CCOCC1` (stereo not given) are 126% and 10.6% (inactive).
In the same order, the values of `Cc1nc2cccc(C(=O)NC3CCCCC3)c2o1` are 53.7% and -19.6% (inactive).
With `COc1ccccc1-c1nnc2sc(-c3ccc(N(C)C)cc3)nn12`, the inhibition of aggregation is -34.9% (inactive) and the nuclei count was determined as 1.9%.
`O=C(Nc1cccc(C(F)(F)F)c1)c1cccnc1N1CCCC1`: the nuclei count was determined as 105% and the inhibition of aggregation is -13% (inactive).
For `CCNC(=O)C1CC(=O)N(Cc2ccc3c(c2)OCO3)C(=Nc2ccc(OCC)cc2)S1` (stereo not given), the nuclei count was determined as 108% and the inhibition of aggregation was 13.6% (inactive).
